Many of the other results were omitted from the sample, so hits are more common in it than they were.
Pf Dd2 inh: inhibitors of Plasmodium falciparum Dd2 growth. P. falciparum Dd2 growth, SYBR Green, 72 h. Potency, µM (top dose mostly 28.9 µM), for inactives: at the top dose activity, negative = inhibition, actives largely listed as inhibitors. hit rate 4.3% among 120,000; active = well fitted inhibition curve with a large enough effect;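 note: plate controls were DMSO vehicle for no effect and reference drug for full effect; nearly all actives have a fitted effect of over 65% in size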
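Infected erythrocytes (Dd2, 0.3% parasitemia, 2.5% hematocrit final) are added to compound in RPMI-1640/Albumax II medium, grown 72 h at 37C in low oxygen, then lysed with saponin/Triton-X containing SYBR Green and read by fluorescence.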
Active calls of the source: *; i = inactive; [ ] = another dose, or the depositor's remark. Potency is the fitted concentration of half-maximal effect.

SMILES	Pf Dd2 inh
Cc1ccc(CNc2nc3ccccc3c3nc(-c4cccc(C)c4)nn23)cc1	8%
O=C(CCn1ccn2nc3c(c2c1=O)CCCC3)Nc1ccccc1F	-23%
Cn1ccnc1-c1cn(CCNC(=O)c2ccc(F)cc2)nn1	-16%
COc1ccc2nc(CO[C@H]3CN(Cc4ccccn4)C[C@H]3F)[nH]c2c1	-22%[44.1 µM]
O=C(c1ccc(Cl)cc1)N1CC2(CCCN2Cc2ccc(C(F)(F)F)cc2)Cc2ccccc21 (configuration not stated)	10µM*
Cc1cccnc1C(=O)N[C@@H]1CN(S(C)(=O)=O)C[C@H]1CN(C)C	i
Cc1nnc2n1C(C)CN(C(=O)CCc1nc(-c3ccncc3)no1)C2 (configuration not stated)	-2%
O[C@@H]1C[C@@H](c2nc(-c3ccc4c(c3)OCO4)no2)N(CCCc2ccccc2)C1	i
Clc1cc(Cl)cc(NC2CNC2)c1	22µM*
COc1ccc(-c2cc(C(=O)NCc3c(C)cc(C)[nH]c3=O)c3c(c2)N(C(C)C)CCO3)cc1OC	i
O=C(NC1CC1)C1CCN(C2CCN(C(=O)c3c(O)cccc3O)CC2)CC1	-11%
CC(C)N1CCC(CC(=O)N2CCn3nc(Cc4ccccc4)cc3C2)CC1	10µM*
COc1ccc(C(=O)c2cn(Cc3ccccc3OC)c3cc4c(cc3c2=O)OCO4)cc1	-3%
COc1ccc(C(=O)N2CCCC3(C2)C(=NC2CCCCC2)NC(=O)N3c2cccc(OC)c2)cc1 (configuration not stated)	8%
CCCc1nc(C(=O)NC(C)c2nncn2CCOC)cs1 (configuration not stated)	0%
COc1cccc([S+](=O)([O-])N2CCC3(C2)N=C(c2cccnc2)C(=O)N3)c1 (configuration not stated)	9%
O=C(c1ccc2[nH]ccc2c1)N1C[C@@H](CO)[C@H](c2nc(C3CC3)no2)C1	-10%
Cc1ccc(NC(=O)C2CCN(S(=O)(=O)c3cccc4nsnc34)CC2)cc1	-15%
O=C(O)CCC(=O)N1Cc2ccccc2CC2(CCCN(CCc3ccccc3)C2)C1 (configuration not stated)	9%
COc1ccc(CN2CC[C@@H]3[C@H]2C(=O)NC[C@H](CCC(=O)N2CCOCC2)N3C)cc1	i
CC(C)c1noc(-c2cn(C3CCCN(C(=O)c4ccco4)C3)nn2)n1 (configuration not stated)	193%
CCc1noc([C@@H]2CC(F)(F)CN2C(=O)c2cn(C)cn2)n1	i
C#CCNC(=O)C[C@@H]1O[C@H](CNC(=O)Nc2ccc(C)cc2)[C@@H](O)[C@H]1O	12%[44.1 µM]
CN(C)Cc1cn([C@H]2CO[C@H]3[C@@H]2OC[C@H]3OC(=O)Nc2ccc(C(C)(C)C)cc2)nn1	i
CC(C)N1CCC(N2CCCC(N3CCN(c4cccc(C(F)(F)F)c4)CC3)C2)CC1 (configuration not stated)	14µM*
SMILES	Pf Dd2 inh
COc1ccc(Cl)cc1-c1ccc2c(c1)C(=O)N1CCN(C(=O)c3cnccn3)C[C@H]1C(=O)N2	i
CCCC(=O)NCC(c1ccc2c(c1)OCO2)N1CCN(c2ccccc2)CC1 (configuration not stated)	0%
O=C(CCc1n[nH]c2c1CCCC2)N1CC[C@H]2CNC[C@H]21	-6%
CC1=C(C(=O)Nc2ccccc2)C(c2ccc(C(=O)O)cc2)n2ncnc2N1 (configuration not stated)	i
O=C1CCC2(CCN(C/C=C/c3ccccc3)CC2)CN1CCCn1ccnc1	10µM*
O=C(Cn1nc2c(cc1=O)CCCCC2)Nc1ccc(C(F)(F)F)nc1	-24%
OC(c1nc(Nc2ccc(Cl)c(C(F)(F)F)c2)n[nH]1)C1CC1 (configuration not stated)	-29%[44.1 µM]
CN1CCC(N2C[C@@H]3C[C@H]2C(=O)N(Cc2ccc(OC(F)(F)F)cc2)c2ccccc2O3)CC1	10µM*
COc1ccc(OC)c(S(=O)(=O)N2CCC(OC3CCN(C)CC3)CC2)c1	i
COc1cccc(CN2CCCCCCN(C)C(=O)[C@@H]3CCC[C@@H]32)n1	2.5µM*
Cc1nc2c(c(-c3ccc(O)cc3)n1)CN(Cc1ccc(OC(F)(F)F)cc1)CC2	-1%
Cc1onc(-c2cnn(C)c2NCc2ccc(C#N)cc2)c1C(=O)N1CCCC1	18%[44.1 µM]
Cc1csc(NC(=O)[C@@H]2CCC[C@@H](NC(=O)c3cccnc3)CN(C)C(=O)C2)n1	-3%[44.1 µM]
COc1ccc2c(CNCCc3cccs3)c(C(=O)O)n(Cc3cccc(F)c3)c2c1	i
CSCC(=O)N1C[C@@H](NC(=O)Nc2ccc(F)cc2F)C[C@H]1C(=O)N(C)CC(N)=O	1%
COc1ccc(-c2cc(OC(=O)c3ccc(F)cc3)c3c(C)oc(C)c3c(=O)c2)cc1OC	10µM*
CN1CCC(N[C@@H]2CO[C@H](CNC(=O)Nc3ccccc3)[C@H]2O)CC1	19%[44.1 µM]
Cc1ccc(C2=NC3(CCN(C(=O)c4c[nH]c5ccccc45)CC3)ON2)cc1	-13%
Cc1ccc(C(C)CCN2CCC3(CC2)C(=O)N(Cc2ccccn2)C(=O)N3Cc2ccccc2)o1 (configuration not stated)	i
O=C1c2cnc(-c3ccc(F)cc3)nc2OCCN1Cc1ccc(F)cc1F	i
COc1ccc(NC(=O)c2ccco2)cc1NC(=O)COc1ccccc1	1%
CNC(=O)[C@@H]1C[C@H](Oc2ccccc2)CN1C(=O)c1ocnc1C	-13%
Cn1ccnc1C(O)c1cc2n(n1)CCN(c1ncnc3nc[nH]c13)C2 (configuration not stated)	-13%
CCn1ccc(C(=O)N2CCN(C(=O)N3CC4CC(C3)[C@H]3CCCC(=O)N3C4)CC2)n1 (some centres not stated)	-20%
CN1CC(c2ccccc2)CC2(CCN(C(=O)C3CCOCC3)CC2)C1 (configuration not stated)	-9%
SMILES	Pf Dd2 inh
COc1ccc(C(=O)Nc2ncc(-c3ccc(OC)nc3)c3c2OCC3)cc1	-15%[44.1 µM]
CCn1cc(CN2CCC([C@@H]3CNC[C@H]3CO)CC2)c2cc(OC)ccc21	-9%
C=CCc1cc(-c2c(-c3ccccc3)ncn2CCOCCO)cc(OC)c1O	6.3µM*
COc1ccc(CCN2Cc3cc(NC(=O)c4ccccc4)ccc3OCC2=O)cc1	i
COC(=O)c1scc(-c2ccc(C)cc2)c1S(=O)(=O)N1CCN(c2ccc(C)cc2C)CC1	-8%
COCCNC(=O)C1c2ccccc2C(=O)N(C2CCCCC2)C12CCCCC2 (configuration not stated)	-14%
C[S+](=O)([O-])c1ccc(-c2ncc3c(n2)OCCN(c2ccccc2)C3=O)cc1	-2%[44.1 µM]
COc1ccccc1CNC(=O)CSc1ncc2c(n1)-c1ccc(Cl)cc1N(Cc1ccccc1)S2(=O)=O	1%
Cc1ncsc1CCNC(=O)c1cn(CCC2CCCCN2)nn1 (configuration not stated)	-10%
O=C(NCc1ccccc1)c1ccc(CSc2nc3cccnc3n2Cc2ccccc2F)cc1	3%
COc1cc(CNC(C)Cn2nc(C)cc2C)ccc1OCCN1CCCC1 (configuration not stated)	3.5µM*
COc1ccccc1CNC(=O)C1CCN(Cc2nc(-c3ccc(OC)c(OC)c3)oc2C)CC1	-7%
COc1cc2c(cc1OC)C(COc1cc(C)cc(C)c1)N(C(=O)c1ccc(S(=O)(=O)N3CCCC3)cc1)CC2 (configuration not stated)	3.2µM*
CC(C)(C)CNCC1(O)CCCN(Cc2cccc(F)c2F)C1=O (configuration not stated)	4.5µM*
COc1ccc(C2=CC(c3ccccc3Cl)n3nc(-c4ccc(C)cc4)nc3N2)cc1 (configuration not stated)	11µM*
CCNC(=O)N[C@H]1[C@H](O)[C@H](O)C[C@@H]1c1cccc(C)c1	i
CC1CN(C(=O)N2CCC(C(=O)NCCC3=CCCCC3)CC2)c2cc(Cl)ccc2O1 (configuration not stated)	212%[5.79 µM]
Cc1ccc(C)c(CN2CCC(CNC(=O)c3cc4ccc5cccnc5c4[nH]3)CC2)c1	2.8µM*
